Compound activity deposited in PubChem by several laboratories.
Only some compounds are listed: those with a hit (about 2.2% of all), similar ones and a draw of the others.
Ba/F3 V617F tox – reduce viability of Ba/F3 cells dependent on JAK2V617F | hit rate 1.1% among 220,000 | inhibition, % at 5.6 µM | Ba/F3 EpoR-JAK2V617F viability, ATP luminescence | AID 1446;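 active = inhibition above the campaign mean plus 3 SD over all tested compounds, cut at about 24% in these data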;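 also: cytokine-independent growth of Ba/F3 cells driven by EpoR plus mutant JAK2; 0% = DMSO-treated cells and 100% = JAK inhibitor I control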
KLF5 inhibitor – kruppel-like factor 5 inhibition; AID 1700; inhibition, % at 5 µM; hit rate 0.23% among 290,000; DLD-1 KLF5 promoter-luciferase reporter, luminescence;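 active = inhibition above a per-plate limit of that plate's mean compound inhibition plus 3 SD, cut at about 60% in these data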;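 also: 0% = DMSO wells and 100% = LY294002 at 200 µM; higher means less KLF5 promoter-driven luciferase light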
APP 5UTR inh – APP translation inhibition; inhibition, % at 2 µM; hit rate 0.82% among 190,000; SH-SY5Y APP 5'UTR-luciferase reporter, luminescence; AID 1285;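 active = inhibition above a set limit, derived from the sample mean plus 3 SD, cut at about 45% in these data; inconclusive = one replicate passes the limit while the other fails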
aSyn UTR inh – MLPCN primary screen, SNCA 5' untranslated region; hit rate 0.82% among 300,000; inhibition, % (tested at 7.5 µM); alpha-synuclein 5'UTR reporter, inhibitor activity; AID 1813; in the data active = inhibition above about 60%; inconclusive = no clear call, values can overlap the other calls;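 also: H4 neuroglioblastoma cells stably carrying SNCA 5'UTR luciferase fusion; 0% = DMSO wells and 100% = positive control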
BaF3 tox – parental Ba/F3 viability inhibition as JAK2V617F counter-screen | inhibition, % at 5.6 µM | hit rate 1.1% among 220,000 | CellTiter-Glo ATP luminescence | AID 1486;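 active = inhibition above a per-campaign cutoff, the mean inhibition of all tested compounds plus 3 SD, cut at about 27% in these data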;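 also: 0% = DMSO wells and 100% = JAK Inhibitor I control wells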
IEC-6 tox-1 – IEC-6 cytotoxicity, counter-screen for KLF5 inhibitors | hit rate 0.78% among 290,000 | luminescence viability | inhibition, % at 5 µM;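 also: 0% = plate median of test compound wells and 100% = cytotoxic reference compound wells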
KLF5 inh confirm – confirmation of KLF5 inhibitors; DLD-1 KLF5 promoter firefly luciferase reporter, luminescence; hit rate 79% among 610; shares compounds with KLF5 inhibitor; AID 1834; inhibition, % at 4 µM;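 active = inhibition above a set limit taken from the earlier primary screen, cut at about 63% in these data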;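 also: 0% = DMSO wells and 100% = LY294002 at 200 µM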
IEC-6 tox-2 – rat IEC-6 cytotoxicity, KLF5 inhibitor counter-screen | shares compounds with KLF5 inhibitor | IEC-6 rat intestinal cells, viability luminescence | inhibition, % at 4 µM | hit rate 56% among 610 | AID 1905; in the data active = inhibition above about 23%;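 also: cells exposed to compounds for 48 hours before viability read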
IEC-6 tox confirm – confirmation of cytotoxic compounds in rat IEC-6 intestinal epithelial cells; shares compounds with IEC-6 tox-1; IEC-6 rat intestinal epithelial viability, luminescence; inhibition, % at 5 µM; hit rate 63% among 1,900; AID 1907;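 also: 0% = vehicle and 100% = reference cytotoxic drug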
An asterisk follows results filed as active; ? = inconclusive; . = no result shown. Rule as the data show it, unless noted: active = inhibition above about 22%; inactive = the rest.

SMILES	Ba/F3 V617F tox	KLF5 inhibitor	APP 5UTR inh	aSyn UTR inh	BaF3 tox	IEC-6 tox-1	KLF5 inh confirm	IEC-6 tox-2	IEC-6 tox confirm
CCN(C(=O)COC(=O)c1ccc(F)c(S(=O)(=O)N2CCOCC2)c1)C1CCS(=O)(=O)C1 (configuration not stated)	.	-22	.	-14	.	1	.	.	.
COc1cc(/C=N/NC(=O)CSc2cc(C)c(Br)cc2C)ccc1O	-1	-11	-16	2	3	13	.	.	.
Cc1cc(-c2ccccc2)n(-c2cc(N/N=C/c3ccccc3O)ncn2)n1	69*	70*	96*	.	76*	3	88*	-6	.
COc1cc(-c2noc(C)c2/C=C/c2ccc(OC(C)=O)cc2)cc(OC)c1OC	.	71*	.	95*	.	91*	83*	63*	60*
C(=N\Nc1nc2ccccc2[nH]1)/c1ccc2ncccc2c1	90*	62*	.	95*	96*	95*	57	90*	85*
COc1cccc(/C=N/Nc2snc(SC)c2C#N)c1O	5	-83	-60	-157	11	7	.	.	.
Cc1cccc(OCC(=O)Nc2ccc(C(=O)NCc3cccnc3)cc2)c1	12	7	10	9	-4	26*	.	.	-12
COCCN(C(=O)Nc1ccccc1OC)c1nc2ccccc2s1	.	-28	.	-1	.	45*	.	.	31*
COc1cc2c(c(OC)c1OC)-c1ccc(OC)c(=O)cc1[C@@H](N(C)CC#CCO)CC2	.	81*	.	87*	.	93*	92*	75*	74*
CCOc1ncccc1C(=O)N1CCN(c2cc(Cl)ccc2C)CC1	65*	68*	91*	57	68*	82*	78*	64*	61*
C#Cc1ccc([C@H]2C=C(C(=O)NCc3nc4ccccc4[nH]3)O[C@@H](OCC)[C@@H]2CCCO)cc1	.	.	.	7	.	.	.	.	.
Cc1cc(C)n(CCC(=O)N/N=C/c2ccc(O)cc2)n1	-2	-25	16	21	5	-2	.	.	.
COc1ccc(OC)c(N2C(N)=NC(N)=NC23CCCC3)c1	3	-22	7	-14	0	-1	.	.	.
CC(=O)c1ccc(NC(=O)Nc2ccc(Br)cc2C)cc1	1	-18	10	-26	6	2	.	.	.
COc1cccc(/C=N/Nc2ccnc(=O)[nH]2)c1O	.	81*	.	19	.	97*	11	8	24*
CCOc1ccc(-c2nc(CSCC(=O)NC3CC3)c(C)o2)cc1	.	28	.	31	.	6	.	.	.
COC(=O)c1nn(-c2ccc3c(c2)CCN3C(C)=O)cc1O	5	75*	23	91*	7	2	78*	9	.
Cc1cc(=O)n(-c2ccc(C(=O)O)cc2)[nH]1	2	-8	8	4	6	-8	.	.	.
CCn1c(SCC(=O)Nc2ccc(OC)cc2)nc2c(c1=O)SCC2	.	-7	.	-2	.	2	.	.	.
O=C(c1ccco1)N1CCN(C(=O)N2c3ccccc3Sc3ccccc32)CC1	85*	80*	93*	81*	82*	91*	85*	55*	60*
CCc1ccc(NC(=O)CSc2ccc(-c3ccccn3)nn2)cc1	.	-24	.	7	.	18	.	.	.
CCn1ncc([N+](=O)[O-])c1C(=O)Nc1ccc(C)c(C)c1	.	-76	.	7	.	-3	.	.	.
COc1cc2c(cc1OC)C(C)N(C(=O)c1cc(C)on1)CC2 (configuration not stated)	.	74*	.	97*	.	85*	89*	54*	55*
CCOC(=O)N1CCN(Cc2ccccc2Cl)CC1	1	-8	-15	.	1	2	.	.	.
CCOc1ccc(N(CC(=O)Nc2ccc(C)c(C)c2)S(=O)(=O)c2c(C)noc2C)cc1	2	13	-14	12	2	2	.	.	.
SMILES	Ba/F3 V617F tox	KLF5 inhibitor	APP 5UTR inh	aSyn UTR inh	BaF3 tox	IEC-6 tox-1	KLF5 inh confirm	IEC-6 tox-2	IEC-6 tox confirm
COc1ccc2c(c1)sc1nc(-c3ccccc3)cn12	70*	72*	86*	105*	69*	76*	103*	70*	55*
CCN(C(=O)c1ccc(NC(=O)Cc2ccccc2)cc1)c1ccccc1	.	-39	.	-6	.	-1	.	.	.
O=C(Oc1nsnc1N1CCOCC1)N1CCOCC1	-4	-3	-2	-10	-2	0	.	.	.
Cc1ccc2[nH]c(-c3cccc(F)c3)cc(=O)c2c1	83*	62*	93*	81*	83*	91*	73*	59*	57*
Cc1cc2nc(-c3ccc[nH]c3=O)[nH]c2cc1C	.	83*	.	77*	.	40*	61	16	33*
CNC(=O)NC(=O)C(OC(=O)CCNS(=O)(=O)c1ccccc1)c1ccccc1 (configuration not stated)	.	-18	.	-4	.	1	.	.	.
Cc1cc(N2CCN(C(c3ccccc3)c3ccccc3)CC2)n2ncnc2n1	-3	-12	2	-30	-1	-1	.	.	.
CCOc1ccc(-n2c(-c3ccc(OC)cc3)c[n+]3c2CCCCC3)cc1	97*	-16	7	20	74*	22*	.	.	27*
CC(C)Oc1ccccc1C1CC(=O)Nc2cc3c(cc21)OCCO3 (configuration not stated)	74*	80*	95*	73*	78*	88*	98*	90*	56*
COc1ccc(CNC(=O)CSc2nnnn2-c2ccccc2)cc1	-1	-27	-11	13	10	-4	.	.	.
Cc1cccc2c(C(=O)N3CCN(c4ccccc4)CC3)cc(-c3ccncc3)nc12	.	64*	.	94*	.	71*	71*	46*	53*
O=C1OCC2=C1C(c1ccc(F)cc1)c1cc3c(cc1N2)OCO3 (configuration not stated)	59*	68*	95*	.	16	77*	88*	86*	84*
COc1ccccc1C(CNC(=O)C(C)Oc1ccc(Br)cc1)N1CCCC1 (configuration not stated)	.	.	.	-1	.	.	.	.	.
Cc1ccc([N+](=O)[O-])c(C)[n+]1C	8	-26	9	-3	9	0	.	.	.
CCn1c(C)nc2cc(-c3nc4n(n3)Cc3ccccc3-4)ccc21	48*	112*	85*	87*	42*	33*	110*	39*	43*
COc1cc(C(=O)N/N=C/c2ccsc2C)cc(OC)c1OC	83*	76*	96*	92*	85*	89*	86*	66*	60*
